# MBD2 DNA inh: inhibitors of human MBD2 binding to methylated oligonucleotide | AID 686964 | TR-FRET | inhibition, % at 4.4 µM | hit rate 0.31% among 370,000; in the data active = inhibition above about 13%
# UHRF1 MBD2 ctr: UHRF1 methyl-DNA binding inhibition; UHRF1 binding to methylated oligo, TR-FRET; Q96T88; hit rate 0.75% among 370,000; inhibition, % at 4.4 µM; in the data active = inhibition above about 21%;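 note: UHRF1 SRA domain binding a hemimethylated CpG hairpin DNA probe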
# Neddyl block: blocks human cullin neddylation; P61081+Q13564; TR-FRET cullin neddylation, biochemical; calls only at 25 µM; hit rate 0.58% among 360,000; AID 651699; in the data active = inhibition above about 36%
# Target sequence (P61081 whole entry, looked up): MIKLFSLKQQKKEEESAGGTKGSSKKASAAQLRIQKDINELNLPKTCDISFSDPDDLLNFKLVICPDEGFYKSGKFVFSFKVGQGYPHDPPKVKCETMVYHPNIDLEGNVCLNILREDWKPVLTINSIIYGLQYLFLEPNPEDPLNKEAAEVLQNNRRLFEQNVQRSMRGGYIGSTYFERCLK
# Target sequence (Q13564 whole entry, looked up): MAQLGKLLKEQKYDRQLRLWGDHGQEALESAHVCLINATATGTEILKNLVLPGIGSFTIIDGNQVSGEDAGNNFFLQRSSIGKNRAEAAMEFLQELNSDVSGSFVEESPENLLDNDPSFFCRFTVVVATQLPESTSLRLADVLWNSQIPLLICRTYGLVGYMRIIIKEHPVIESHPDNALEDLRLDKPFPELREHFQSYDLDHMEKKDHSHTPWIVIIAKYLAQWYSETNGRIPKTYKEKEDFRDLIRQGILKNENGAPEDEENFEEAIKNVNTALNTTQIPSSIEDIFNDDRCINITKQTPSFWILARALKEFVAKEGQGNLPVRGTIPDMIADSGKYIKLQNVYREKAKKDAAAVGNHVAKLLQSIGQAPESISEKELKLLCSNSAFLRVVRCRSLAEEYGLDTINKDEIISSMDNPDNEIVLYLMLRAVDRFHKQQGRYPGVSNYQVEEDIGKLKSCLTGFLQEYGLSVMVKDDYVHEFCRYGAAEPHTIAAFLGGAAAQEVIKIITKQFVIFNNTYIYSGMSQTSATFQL
# UBC13 inh: human UBC13 polyubiquitination inhibition; hit rate 0.47% among 330,000; P61088; inhibition, % at 20 µM; UBC13 polyubiquitin chain formation, TR-FRET; in the data active = inhibition above about 45%, passing the limit was not always enough
# Numbers stand for hits; . = inactive; / = no result shown; + = active, no number. Rows were chosen to be rich in hits. Some 1.8% of all compounds tested hit in one or more screens of this group.
SMILES,MBD2 DNA inh,UHRF1 MBD2 ctr,Neddyl block,UBC13 inh
Cc1ccc(NC(=O)CSc2ncnc3ccccc23)cc1S(=O)(=O)N1CCCCC1,.,.,.,.
O=C(O)c1ccc(NC2OC[C@@H](O)[C@H](O)[C@H]2O)cc1 (some centres undefined),.,52.3,.,.
Cc1nc2ccccc2c(=O)n1/N=C1\C(=O)N(C)c2ccccc21,/,/,/,.
O=C(O)c1ccc2c(c1)-c1cc(C(=O)O)ccc1S2(=O)=O,.,.,.,.
CCn1c2ccccc2c2cc(NC(=O)C(=O)N3CCOCC3)ccc21,.,22.9,.,.
Cc1ccc(-n2cccn2)c(CN2CCCC(C(=O)c3sccc3C)C2)c1 (centres undefined),.,.,.,.
COC(=O)c1cc(OC)nc2c1c(=O)n(C)c(=O)n2C,.,.,/,.
COCCN(C(=O)CN1CCc2ccccc21)c1c(N)n(Cc2ccccc2)c(=O)[nH]c1=O,.,41.2,.,.
O=C(Cc1ccc(S(=O)(=O)N2CCOCC2)s1)Nc1ccccc1Br,.,29,.,.
COC(=O)CSc1nnc(-c2ccoc2C)n1-c1ccc(C)cc1,.,22,.,.
Cc1cc(Cl)cc(Cl)c1OCCCCN(C)C,.,21.5,.,.
CC1(C)CC(=O)c2cnc(N)nc2C1,.,.,.,.
O=C(CSc1ncnc2sccc12)Nc1ccc(S(=O)(=O)N2CCOCC2)cc1,.,.,.,.
CCS(=O)(=O)N1N=C(c2cccs2)CC1c1cc2cc(C)ccc2nc1Cl (centres undefined),.,.,.,.
C=C(C)CCC(C)N1CCC(n2nccc2NC(=O)CCCc2ccccc2)CC1 (centres undefined),.,21,.,.
Cc1ccc(SCCC(=O)Nc2ccccc2Br)cc1,.,.,.,.
COc1ccc(CNC(=O)CSc2nc3ccccc3n2C(C)=O)cc1,.,24,.,.
O=C(O)c1ccc(N2C(=O)c3cccc4c(C(=O)O)ccc(c34)C2=O)cc1,.,24,.,/
CCOc1ccc(-c2cc(CCCC(=O)NCc3ccc(C)cc3)no2)cc1,.,29,.,.
C#CCOCCOCCOCCNc1nc(N2CCN(C(=O)[C@H](CCCN=C(N)N)n3cc(C(N)[C@@H](C)CC)nn3)CC2)nc(N2CCN(C(=O)[C@H](CCC(=O)O)n3cc([C@@H](N)[C@H](C)CC)nn3)CC2)n1 (some centres undefined),.,.,.,.
COc1cc(=O)oc(CCC(C)O)c1C (centres undefined),.,.,.,/
Cc1ccc(/C=N/Nc2ccnc3cc(Cl)ccc23)c(C)c1,.,.,+,.
O=S1(=O)C=CCN1Cc1cn(Cc2ccc(F)cc2)nn1,.,47,/,/
Clc1cccc(-c2nc3nc4ccccc4nc3n2Cc2ccccc2)c1,.,29,.,.
COc1ccc(/C=N/NC(=O)c2ccc(CN3C(=O)c4cccc5cccc3c45)cc2)cc1O,.,.,/,.
SMILES,MBD2 DNA inh,UHRF1 MBD2 ctr,Neddyl block,UBC13 inh
CCCCNC(=O)NCCN1CCOCC1,.,35.4,.,.
CC(C)C[C@H]1CN(CCCC[C@H]2CNC(=O)C(=O)N2CCc2ccccc2)C(=O)C(=O)N1CCc1ccc(O)cc1,.,.,.,/
O=C(OCC#CCSc1nnc(-c2cccc3ccccc23)o1)c1cccs1,.,.,/,.
Cc1cc(NC(=O)CCC(=O)N(C(C(=O)NC(C)(C)C)c2ccccc2Cl)C(C)(C)C)no1 (centres undefined),.,25.2,.,.
C#CCOCCOCCOCCNc1nc(N2CCOCC2)nc(N2CCN(C(=O)[C@H]([C@@H](C)O)n3cc(CCCCN)nn3)CC2)n1,.,.,.,.
C/C(=N\Nc1ccc(Cl)c(C(=O)O)c1)c1ccc[nH]1,.,23.4,.,.
COc1ccc(S(=O)(=O)NCc2cccs2)cc1,.,47.9,.,.
CN1CCN(C(=O)Cn2ncc3c([nH]c4ccccc43)c2=O)CC1,.,23.0,.,.
CC(C)N1C(=O)S/C(=C\c2ccc(-c3ccc(Cl)c(C(=O)O)c3)o2)C1=O,.,37.2,.,.
O=C(CCN1C(=O)c2ccccc2C1=O)NCc1cccc(Cl)c1,.,.,.,.
N#Cc1ccccc1NC(=O)CNc1cc(S(=O)(=O)N2CCOCC2)ccc1NCC1CCCO1 (centres undefined),.,.,.,.
Cc1ccc(NC(=S)NCC2CCCO2)cc1C (centres undefined),.,.,.,.
COc1ccc(C)cc1NC(=O)C(=O)NCc1ccncc1,.,.,.,.
Cc1ccc(-c2nc3ccc(C)cn3c2Cc2ccsc2)cc1,.,.,.,/
Cc1cc(C(=O)NC2CCCc3c2cnn3-c2ccccc2F)nc(C)n1 (centres undefined),.,.,.,.
COC(=O)c1ccc2nc(C3CCCCC3)c(Cc3ccc(OC)cc3C)n2c1,.,21,.,/
CSc1cccc(NC(=S)N(CCCN2CCC(C)CC2)Cc2cccs2)c1,.,28.3,.,.
Cc1cc2nc3ccc(N(C)C)cc3nc2cc1N,.,.,+,.
CCOC(=O)CC1CCCCN1C(=O)c1cc(COc2cccc3cnccc23)on1 (centres undefined),.,.,+,.
Cc1c(Cl)cccc1NC(=O)CSc1sc2c(O)cc(=O)[nH]c2c1C#N,.,.,.,.
Cc1cc(C(=O)NNC(=O)/C=C/c2ccco2)c(C)o1,.,28.8,.,.
COc1ccc(NC(=O)c2ccccc2SC)c(OC)c1,.,.,.,.
Cc1ccc(NC(=O)C2CCN(S(=O)(=O)c3ccc4c(c3)OCCCO4)CC2)nc1,.,33.7,.,.
Cc1ccc(Cc2c(C(C)(C)C)nc3ccc(Br)cn23)cc1,.,23,.,/
OC(COCC(F)(F)C(F)(F)C(F)(F)C(F)F)Cn1c2ccccc2c2ccccc21 (centres undefined),.,.,.,.
SMILES,MBD2 DNA inh,UHRF1 MBD2 ctr,Neddyl block,UBC13 inh
C=CCn1c(-c2ccccc2)nc2nc3ccccc3nc21,.,.,/,.
CC(Oc1ccc2ccc(=O)oc2c1)C(=O)N1CCOCC1 (centres undefined),.,.,+,.
CC(Oc1ccc2c(-c3ccccc3)cc(=O)oc2c1)C(=O)N1CCOCC1 (centres undefined),.,.,.,.
CCN(CC)S(=O)(=O)c1ccc(S(=O)(=O)NCc2cccs2)cc1,.,.,.,.
CCOc1cc(/C=N/NC(=O)c2cc(C3CC3)[nH]n2)ccc1O,.,21,.,.
S=C(Nc1ccc(Cl)cc1)NN1CCOCC1,.,30.4,.,.
COC(=O)c1ccccc1NC(=O)C(=O)NCc1ccncc1,.,42.0,.,.
CC(=O)Nc1ccc(S(=O)(=O)N2CCSC2c2ccco2)cc1 (centres undefined),.,26.9,.,.
Cc1cc(C(=O)OCC(=O)Nc2cccc(S(N)(=O)=O)c2)c2ccccc2n1,.,22.7,.,.
COC(=O)c1ccc2nc(C3CCCCC3)c(Cc3ccc(C)cc3)n2c1,.,23,.,/
CN(Cc1ccccc1)C(=O)c1cccc(NC(=O)c2ccco2)c1,.,.,.,.
Clc1ccc2c(SCC3CO3)c3ccccc3nc2c1 (centres undefined),.,71.5,.,/
CCN(C[C@H]1N[C@@](C)(C(=O)OC)[C@H]2C(=O)N(C)C(=O)[C@@H]12)C(C)=O,.,.,.,.
N#Cc1cc2c(=O)n3ccccc3nc2n(Cc2ccco2)c1=NC(=O)c1ccco1,.,22.0,/,.
